Assay outcomes: PubChem, The Scripps Research Institute Molecular Screening Center
MITF inh: blocks human microphthalmia-associated transcription factor | O75030 | AlphaScreen MITF homodimerization, bead proximity signal | inhibition, % at 2.6 µM | 650,000 tested, 0.91% active; in the data active = inhibition above about 50%;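 also: 0% = vehicle wells with protein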
FBW7 activator: human FBW7 E3 ligase activation, primary screen; Q969H0; AlphaScreen FBW7–phospho-cyclin E peptide binding, activator screen; normalized activity (activation), % at 26.1 µM; 650,000 tested, 0.13% active; AID 1259310; in the data active = normalized activity above about 1.9%;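 also: purified mutant Fbw7 with reduced substrate affinity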
GPR151 activ: human GPR151 activation; Q8TDV0; PathHunter beta-arrestin GPR151 cells, luminescence; activation, % at 11.2 µM; 650,000 tested, 1% active; in the data active = activation above about 4.9%;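 also: 0% = median of compound wells and 100% = cells with positive control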
Target sequence (Q8TDV0 whole entry, looked up): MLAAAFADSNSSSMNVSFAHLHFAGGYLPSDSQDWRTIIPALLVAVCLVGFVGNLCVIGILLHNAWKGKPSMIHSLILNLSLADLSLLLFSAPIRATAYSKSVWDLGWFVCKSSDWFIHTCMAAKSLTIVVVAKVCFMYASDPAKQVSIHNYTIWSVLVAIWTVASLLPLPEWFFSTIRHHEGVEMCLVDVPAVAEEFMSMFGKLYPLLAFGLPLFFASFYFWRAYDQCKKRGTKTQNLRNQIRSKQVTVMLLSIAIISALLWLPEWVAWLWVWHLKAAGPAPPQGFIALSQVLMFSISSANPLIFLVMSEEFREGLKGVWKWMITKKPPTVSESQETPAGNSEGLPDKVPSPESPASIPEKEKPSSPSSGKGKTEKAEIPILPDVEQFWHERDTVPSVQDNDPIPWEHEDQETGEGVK
TEAD-YAP inh: TEAD-YAP interaction inhibition; HEK-TIYL cells, TEAD-Gal4/YAP UAS-luciferase luminescence; inhibition, % at 9.12 µM; 640,000 tested, 1.4% active; in the data active = inhibition above about 32%;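 also: 0% = median of test compound wells and 100% = reference inhibitor wells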
Numbers without * were called inactive. The list is not random: actives were taken first. Their share in the collection is about 3.4%.

SMILES	MITF inh	FBW7 activator	GPR151 activ	TEAD-YAP inh
CCCNS(=O)(=O)c1ccc(OC)c2ccccc12	-2	0	2	-6
Cc1ccc(Oc2ccc(S(=O)(=O)N3CCOCC3)cc2S(=O)(=O)N2CCOCC2)c(-n2nc3ccccc3n2)c1	0	0	0	2
COc1ccccc1OCC(=O)Nc1ccc(-c2cn[nH]c2)cc1	-7	0	1	-12
O=c1ncn(C2OC(CO)C(O)C2O)c(=O)[nH]1 (configuration not stated)	0	0	0	74*
CN1C(=O)C(=Cc2ccccc2OCC(=O)O)C(=O)N(C)C1=S	72*	0	1	6
CC(=O)NC(C)CCc1ccc(-c2csc(N)n2)cc1 (configuration not stated)	5	0	-2	36*
COc1cc(CN2CCOCC2)ccc1OCc1ccccc1	-5	0	0	-14
c1ccc(-c2cc(N3CCC4(CC3)OCCO4)nc(-c3ccccn3)n2)cc1	1	0	1	43*
O=C1C(NC2CCCCC2)=C(N2CCCCC2)C(=O)c2ccccc21	16	1	-1	1
CC(C)N(C(C)C)S(=O)(=O)c1ccc(N2CCC(C(N)=O)CC2)nc1	4	0	2	0
CCOC(=O)c1c(NS(=O)(=O)c2ccccc2)sc(C)c1C	-9	0	1	-2
Cc1ccc(C(=O)NC(=S)Nc2cccc(C(=O)O)c2)cc1	2	0	-6	75*
Cc1nnc(-c2ccc(N3CCc4ccccc4C3)c([N+](=O)[O-])c2)o1	22	0	1	45*
CC12CCC(C(N)=O)(C(=O)C1=O)C2(C)C (configuration not stated)	0	0	1	-8
Cc1ccc(C(=O)Cn2c(C(=O)OCCO)cc3ccccc32)cc1	13	0	-1	34*
O=C(N/N=C/c1cccc(O)c1)c1ccc(F)cc1	8	0	-1	35*
CC(=O)N1CCc2c(sc(NC(=O)/C=C/c3ccc([N+](=O)[O-])cc3)c2C#N)C1	2	0	0	2
COc1ccccc1C(=O)Nc1cccc(N2CCC(NCCc3cnccn3)CC2)c1	8	0	0	20
COc1cc(C(=O)N/N=C/c2ccc(O)cc2)cc(OC)c1OC	3	0	-1	57*
NC(C(=O)N1CCC(Nc2ccc3[nH]ncc3c2)CC1)c1ccc(-c2ccccc2)cc1 (configuration not stated)	3	0	-1	38*
CC(Cc1ccccc1)N1CCC2(CC1)C(=O)NC(=O)C2c1ccccc1 (configuration not stated)	-1	0	0	-8
O=C(N/N=C/c1cc(I)ccc1O)c1cc(-c2ccccc2)n[nH]1	5	0	1	12
Cc1ccc(S(=O)(=O)NC(C)C(=O)Nc2ccc(C(F)(F)F)cc2)cc1 (configuration not stated)	-17	0	0	7
Cc1ccn2cc(-c3ccccc3Cl)nc2c1	11	0	-7	71*
CCN(CC)c1ncnc(N)c1[N+](=O)[O-]	14	0	0	63*
SMILES	MITF inh	FBW7 activator	GPR151 activ	TEAD-YAP inh
O=C(O)c1cccc(-c2cnc3ccc(NCCCO)nn23)c1	18	0	1	2
CCOC(=O)c1cnn(-c2nc3ccccc3s2)c1CN(CC)Cc1ccncc1	-4	0	0	-15
CCc1ccc(-c2cn3nc(C)c(C)nc3n2)cc1	-1	0	-7	92*
COc1cc2cc3c(N)c(C(=O)NCc4ccco4)sc3nc2cc1OC	25	0	-1	-67
CC1=CC(C)C(COC(=O)CN2CCOCC2)C(C)C1 (configuration not stated)	15	0	0	-4
Cc1ccc(OC(=O)c2nc(S(C)(=O)=O)ncc2Cl)cc1C	9	0	-1	48*
COc1ccccc1N1CCN(CC(O)COC(C)C)CC1 (configuration not stated)	0	0	-1	-7
COc1ccc(CCNc2nc(SCC(=O)N3CCN(c4ccccc4)CC3)nc3ccccc23)cc1OC	10	1	1	36*
Cc1nnc(SCC(=O)c2cc(C)n(Cc3cccs3)c2C)s1	2	0	1	62*
Cc1c(C(=O)O)[nH]c2c1C(=O)CC(c1ccccc1Cl)C2 (configuration not stated)	-6	0	-2	-2
COc1ccccc1C(=O)Nc1cccc(N2CCC(NCCc3cccs3)CC2)c1	20	0	-1	51*
COc1ccc(-c2cnc(SCCNC(=O)CCCc3ccccc3)[nH]2)cc1	-10	0	-1	-13
Nc1ccc(-c2cnn3c(NCc4cccs4)ccnc23)cc1	-12	-1	0	71*
CC(C)N1CCN(Cc2ccc(N(C)c3ccccc3)cc2)CC1CCO (configuration not stated)	-6	0	3	9
COC(=O)c1ccc2c(c1)sc1nc(-c3ccccc3)cn12	-1	0	-6	65*
O=C(Cn1c2ccccc2c2cn[nH]c(=O)c21)NCc1cccc(Cl)c1	-9	0	0	-8
COc1ccc(NC(=O)/C(C#N)=C\c2ccccc2O)cc1	19	0	-3	40*
COC(=O)c1cc(OC(=O)Cc2cc(OC)c(OC)c(OC)c2)cc(C(=O)OC)c1	-8	0	0	-3
COc1cccc(C=C2C(=O)NC(=O)NC2=O)c1OCc1ccccc1Cl	5	0	3	0
COCCNC(=O)CCC1CCN(C(=O)CCOc2ccccc2)CC1	-13	0	-1	-4
N#Cc1cc(-c2ccnc(Nc3ccc(-n4cnc(N5CCCC(O)C5)n4)cc3)n2)cc(N2CCOCC2)c1 (configuration not stated)	-6	0	0	27
COc1ccc(-c2cncc3ccc(C(=O)NCc4ccccc4)nc23)cc1	-7	0	-1	68*
Cc1cc(OCC(=O)Nc2ccncc2)cc(C)c1Br	-5	0	-1	33*
CCC(CC)C(=O)N1CCCC(c2nc(-c3cccc(OC)c3)no2)C1 (configuration not stated)	-1	0	-1	42*
CC1=C(C(=O)OCC(C)C)C(c2cccc(Cl)c2)C2=C(CC(c3ccccc3)CC2=O)N1 (configuration not stated)	4	1	0	16
SMILES	MITF inh	FBW7 activator	GPR151 activ	TEAD-YAP inh
C/C=C/c1ccc(OCCNC)c(OC)c1	42	0	-2	8
O=C(COC(=O)c1ccc2c(c1)C(=O)N(c1cccc(Cl)c1)C2=O)c1ccc([N+](=O)[O-])cc1	1	0	0	3
CCOC(=O)c1nccn1CC(=O)Nc1cccc(Cl)c1C	13	0	1	7
O=C(Cc1ccccc1)N/N=C/c1ccc(O)c2ncccc12	98*	0	1	15
O=C(C1CCC(=O)N1CCc1ccccc1)N1CCC2(CC1)OCCO2 (configuration not stated)	0	0	1	-9
COc1cccc2c1C(=O)c1c(O)c3c(c(O)c1C2=O)C[C@@](O)(C(=O)CO)C[C@@H]3O[C@H]1C[C@H](N)[C@H](O)[C@H](C)O1	44	0	-3	92*
CCCCOc1ccc(C(=O)Nc2cc(C)ccn2)cc1	8	0	-7	52*
CNC(=O)c1ccccc1Nc1cc(NC(=O)Cc2ccc(F)cc2)ncc1C(F)(F)F	-7	0	0	72*
CN1CCC(N(C)C/C(Cl)=C/c2ccccc2)CC1	12	0	0	-3
COc1cc(OC)cc(C(=O)NNC2CC(=O)N(CCC(C)C)C2=O)c1 (configuration not stated)	-1	0	-1	14
